The values below come from PubChem BioAssay (EPA / NIEHS).

Calls of active or inactive are those of the source. The calls were made as follows: active = hit-call score of the fitted dose curve at least 0.9, where 1 is the maximum; inactive = score below 0.9.

The test in a line: ATG_M_06_CIS: Attagene CIS-FACTORIAL HepG2 Assay for M06 Transcription Factor (Internal Marker) (AID 2282950). To be noted: HepG2 Attagene CIS-FACTORIAL M06 internal marker reporter; actives raise or lower the signal. Here is the method: ATG_CIS is a cell-based, multiplexed-readout assay that uses HepG2, a human liver cell line, with measurements taken at 24 hours after chemical dosing in a 24-well plate.ATG_M_06_CIS is one of 52 assay component(s) measured or calculated from the ATG_CIS assay. It is designed to make measurements of mRNA induction, a form of inducible reporter, as detected with fluorescence intensity signals by Reverse transcription polymerase chain reaction (RT-PCR) and Capillary electrophoresis technology.Data from the assay component ATG_M_06_CIS was analyzed into 1 assay endpoint. This assay endpoint, ATG_M_06_CIS, was analyzed with bidirectional fitting relative to DMSO as the negative control and baseline of activity. Using a type of inducible reporter, measures of mRNA for gain or loss-of-signal activity can be used to understand the background control at the transcription factor-level as they relate to the gene . Furthermore, this assay endpoint can be referred to as a secondary readout, because this assay has produced multiple assay endpoints where this one serves a background control function. To generalize the intended target to other relatable targets, this assay endpoint is annotated to the background measurement intended target family, where the subfamily is internal marker.
Human liver HepG2 cells are transiently transfected with multiple reporter transcription units (MRTUs) in 6-well plates using FuGene 6 reagent (Roche; 3 ml FuGene/1 mg DNA). The MRTU constructs are regulated by a cis-regulating element (promoter). […] A major difference between the CIS and TRANS system is that in CIS activities of endogenous TFs are measured, whereas the TRANS assay evaluates changes in activities of exogenous, chimeric NR-Gal4 proteins. […] At the end of 24 hour incubation, total RNA was isolated using TriZol reagent (Invitrogen). The isolated RNA is then reverse-transcribed using oligo(dT) primer and Mo-MLV reverse transcriptase (Invitrogen) with DNAse I (Ambion) treatment for 30 min. The one-tenth of the produced cDNA was amplified by PCR using Taq DNA polymerase (Invitrogen) and two reporter sequence-specific primers. The PCR products were fluorescently labeled by primer extension with 6-arboxyfluorescein (6-FAM) 5'-labeled reporter sequence-specific primer (2 min at 95 C, 20 s at 68 C and 10 min at 72 C) and these products were digested with 5U of HpaI (New England Biolabs) for 2h at 37 C. The fragments were purified using Qiaquick PCR columns (Qiagen), analyzed on an ABI 3130xL genetic analyzer (Applied Biosystems) with peak positions identified by using a set of X-rhodamine (ROX)-labeled MapMarker1000 molecular weight standards (BioVentures). The raw capillary electrophoresis data was processed using Attagraph software (Attagene).
As for `O=[N+]([O-])c1cccc(Cl)c1`, the outcome was inactive. On to `CS(=O)(=O)c1ccc(C2=C(c3ccccc3)C(=O)OC2)cc1`, for which the outcome was inactive. Take `C/C=C(\C)C(=O)OCCc1ccccc1`: the result was inactive. Take `O=Cc1ccccc1S(=O)(=O)O`: the call was inactive. In the case of `NC(=S)NNC(N)=S`, the result was inactive.

Regarding `C=CCOC(=O)CCCCCC`, the outcome was inactive. For the compound `COc1ccc(CCO)cc1`, the compound was classed as inactive. On to `CCCCCCC(C)Nc1ccc(Nc2ccccc2)cc1` (stereo not given), for which the outcome was inactive.

Take `OCCCCC(O)CO` (stereo not given): the result was inactive. As to `CN(C)c1cccc(O)c1`, the result was inactive.

On to `O=C(O)COCC(=O)O`, for which the compound was called inactive. On to `OCC(O)c1ccccc1` (stereo not given), for which the result was inactive.

Regarding `CSCCC=O`, the result was inactive. Consider `CC(=O)O[C@@H]1CC2CCC1(C)C2(C)C` (stereo not given in full), for which the compound was classed as inactive. As to `CCCCCCC(=O)c1ccccc1`, the compound was classed as inactive. For the compound `Cc1cc(C)nc(NS(=O)(=O)c2ccc(N)cc2)n1`, the compound was classed as inactive.

Turning to `CC(=O)Nc1ccc(C(=O)CCl)cc1`, the call was inactive. To `CCCCCCOCCOCCO` belongs “inactive”.

With `CC(C)CCCCCCc1ccc(OCCOCCO)cc1`, the compound was called inactive.

For the compound `CC[N+](C)(CC)CC`, the compound was classed as inactive. Turning to `C[C@@H]1CCN(C(=O)[C@H](CCCN=C(N)N)NS(=O)(=O)c2cccc3c2NC[C@H](C)C3)[C@@H](C(=O)O)C1`, the compound was classed as inactive. Regarding `CSc1c(Cl)c(Cl)c(Cl)c(Cl)c1Cl`, the outcome was inactive. In the case of `O=C(Nc1ccc2c(c1)Cc1ccccc1-2)C(F)(F)F`, the result was inactive. As for `CCc1ccc(O)cc1`, the result was inactive. For the compound `CC(C)(CO)[C@@H](O)C(=O)NCCC(=O)O`, the compound was classed as inactive. On to `OCc1cccc(Oc2ccccc2)c1`, for which the compound was called inactive. For `CCCC[O][Al]([O]CCCC)[O]CCCC`, the result was inactive. Turning to `COc1ccc(CCC(C)=O)cc1`, the outcome was inactive.

In the case of `O=C(Nc1ccc([N+](=O)[O-])cc1)Nc1ccc([N+](=O)[O-])cc1` (tested in a mixture with another compound), the result was inactive. As to `CC(C)Nc1nc(N)nc(Cl)n1`, the call was inactive. For `COc1cc(Cl)c(OC)cc1N`, the call was inactive.

For the compound `CCOCCOCCOCC`, the result was inactive. On to `CN(C)CCOc1ccc(/C(=C(/CCCl)c2ccccc2)c2ccccc2)cc1`, for which the outcome was inactive. For `O=C(O)CNc1ccccc1`, the compound was classed as inactive. The value for `CCCCCCCC/C=C\CCCCCCCC(=O)OCC` was “inactive”; that for `CC(C)CC(C)CC(O)CC(C)C` (stereo not given) was “inactive”; that for `CCCCCCCCCCCC(=O)OC[C@@H](O)[C@H]1OC[C@H](O)[C@H]1O` was “inactive”. Take `COc1cccc(OC)c1O`: the call was inactive. For the compound `COCCOC(=O)c1ccccc1C(=O)OCCOC`, the call was inactive.

With `C=C(C)C1CC=C(C)C(=O)C1` (stereo not given), the compound was classed as inactive.
